HT1080NT lethal: kills 2HG-producing HT-1080-NT fibrosarcoma cells; HT-1080-NT fibrosarcoma viability, CellTiter-Glo ATP luminescence, 48 h; Potency, µM (doses to about 46.1 µM), usual class: cytotoxic; AID 686970; actives 1.6% (n = 360,000);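 also: NT is the 2HG producing partner of a matched IDH1 knockdown line; nearly all actives have a fitted effect of over 55% in size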
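HT-1080-NT fibrosarcoma cells (2HG-overproducing), 750 cells/well in RPMI with 5% FBS, dosed after 2 h and incubated 48 h at 37C. CellTiter-Glo luminescence normalized to DMSO and no-cell wells; concentration-response curves fitted and classed.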
KB-V1 cytotox: KB-V1 MDR subline cytotoxicity. KB-V1 MDR cells viability, CellTiter-Glo, 72 h. Potency, µM (series often up to 46.1 µM), usual class: cytotoxic. actives 3.4% (n = 400,000). AID 1347076; also: nearly all actives have a fitted effect of over 60% in size
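KB-V1 MDR subline cells in DMEM (phenol-red free, 10% FBS) exposed to compounds in qHTS concentration series for 72 h at 37 degrees C. Viability read by CellTiter-Glo luminescence; concentration-effect curves fitted after normalization and correction.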
DT40 TDP1 CPT: growth inhibition of DT40 Tdp1-/-;hTDP1 cells with camptothecin (screen for TDP1 inhibitors); chicken DT40 Tdp1-/-;hTDP1 cells + 20 nM CPT, ATP luminescence, 48 h; Potency, µM (series often up to 46.2 µM), actives largely listed as inhibitors; actives 12% (n = 420,000); AID 686979; also: nearly all actives have a fitted effect of over 55% in size
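Cell growth measured by CellTiter-Glo luminescence after a minimum 48 h, 37 C compound exposure with 20 nM CPT in Tdp1-knockout DT40 cells stably expressing hTDP1, seeded 400/well; qHTS titration format.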
HT1080 IDH1KD tx: kills HT-1080 cells with IDH1 knockdown; actives 2% (n = 360,000); HT-1080 IDH1 knockdown viability, ATP luminescence, 48 h; Potency, µM (highest dose often 46.1 µM), hits mostly cytotoxic
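IDH1KD HT-1080 cells, 750/well, RPMI + 5% FBS; compound pinned after 2 h settling; 48 h, 37 °C; CellTiter-Glo luminescence; % activity normalised to DMSO and no-cell wells; curves fitted, classed by r2 and efficacy.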
TDP1 cell noCPT: qHTS for Inhibitors of human tyrosyl-DNA phosphodiesterase 1 (TDP1): qHTS in cells in absence of CPT | actives 15% (n = 420,000) | AID 686978, 2013 | DT40 Tdp1-/- hTDP1 cells, no CPT, ATP luminescence, 48 h | Potency, µM (series often up to 46.2 µM), hits mostly inhibitors; also: nearly all actives have a fitted effect of over 55% in size
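Growth of hTDP1-complemented DT40 Tdp1-knockout cells is measured by ATP luminescence after at least 48 hr compound exposure at 37 °C, with DMSO substituting for the 20 nM CPT used in the parallel screen.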
KB-3-1 tox: KB-3-1 parental cell cytotoxicity | KB-3-1 viability, CellTiter-Glo ATP luminescence, 72 h | AID 1347075 | Potency, µM (titrated, usually from 46.1 µM), most hits filed as cytotoxic | actives 1.4% (n = 400,000); also: nearly all actives have a fitted effect of over 60% in size
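Screening of KB-3-1 cells (DMEM, 10% FBS, phenol-red free) ran from lowest to highest compound concentration; after 72 h at 37 °C viability was read luminescently and curves fitted.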
Each line names hits and unclear results; the compound was inactive in the other large screens; ! = not confirmed by another sample. Sampled rows, rich in hits. Any-hit rate of the full collection: about 19%. Calls follow the shape of the dose curve; as a rule, active = well fitted curve in the direction sought with a large enough effect; inconclusive = small, poorly fitted or top-dose-only effect, or another doubt; inactive = no such curve, though single readings can be large; an effect the other way counts as inactive or inconclusive.

N#Cc1c(-c2ccccc2Cl)noc1/C=C/Nc1ccc(C(=O)O)cc1	none
CCC1CCCCN1c1nc2c(C=O)c(C)nn2c2ccccc12 (configuration not stated)	DT40 TDP1 CPT 21µM, TDP1 cell noCPT 16µM
Cc1ccc(S(=O)(=O)N2CCN(C(=O)CCOc3cc(C)ccc3C)CC2)cc1	DT40 TDP1 CPT inconclusive, TDP1 cell noCPT inconclusive, KB-3-1 tox inconclusive
COc1ccc(NC(=O)C2Cc3c(-c4cccc(C(N)=O)c4)ccnc3O2)cc1OC (configuration not stated)	HT1080NT lethal inconclusive, DT40 TDP1 CPT 12µM, HT1080 IDH1KD tx inconclusive, TDP1 cell noCPT 7.3µM
O=[N+]([O-])c1nc2ccccc2[nH]1	KB-V1 cytotox 18.4µM, KB-3-1 tox inconclusive
Cc1[nH]c2ccccc2c1C(=O)COC(=O)c1ccccc1O	none
Cc1ccc(NC(=O)N2CCN(C/C=C/c3ccccc3)CC2)cc1	none
CC1CC(=O)c2c(cc3c(-c4c(O)cc(O)c5c(O)c6c(cc45)OC(C)CC6=O)c(O)cc(O)c3c2O)O1 (configuration not stated)	HT1080NT lethal 4.61µM, KB-V1 cytotox inconclusive, DT40 TDP1 CPT 1.03µM, HT1080 IDH1KD tx 5.17µM, TDP1 cell noCPT 1.3µM, KB-3-1 tox inconclusive
CC(OC(=O)c1cc(O)c2ccccc2c1O)C(=O)Nc1ccc(C(N)=O)cc1 (configuration not stated)	HT1080NT lethal 16.4µM, DT40 TDP1 CPT inconclusive, HT1080 IDH1KD tx inconclusive, TDP1 cell noCPT inconclusive
COc1ccccc1CNC(=O)N1CCN(c2ccccc2Cl)CC1	TDP1 cell noCPT inconclusive
Cc1nc(Nc2ccccc2F)c2oc3ccccc3c2n1	TDP1 cell noCPT inconclusive
COc1ccc(-c2ccnc3nc(N4CCOCC4)nn23)cc1	KB-V1 cytotox inconclusive
CSc1cccc(NC(=S)NCCCN2CCN(c3ccc(F)cc3)CC2)c1	none
COc1cc(C(O)c2nc(-c3ccncc3)cs2)ccc1F (configuration not stated)	KB-V1 cytotox inconclusive, DT40 TDP1 CPT inconclusive, HT1080 IDH1KD tx inconclusive, TDP1 cell noCPT 23.1µM
C/C(N)=C(\C#N)C(=O)NCc1ccccn1	KB-V1 cytotox inconclusive
O=C(CCC(=O)c1cccs1)NNC(=O)c1cccc(Cl)c1	DT40 TDP1 CPT inconclusive, TDP1 cell noCPT 23µM
CNc1nc(Oc2ccc(=O)n(C)n2)nc(N2CCOCC2)n1	none
CCN(CC)C(=O)c1cc(-c2ccc3c(c2)OCO3)on1	none
Cc1sc2ncnc(SCC(=O)NC3CCCC3)c2c1C	KB-V1 cytotox inconclusive, TDP1 cell noCPT inconclusive
CC(=O)Nc1ccc(/C=C/C(=O)c2ccc(-n3nncc3-c3ccccc3)cc2)cc1	DT40 TDP1 CPT 5.6µM, TDP1 cell noCPT 10µM (no result: HT1080NT lethal, HT1080 IDH1KD tx)
O=c1sc2ccccc2n1Cc1ccccc1	none
Cc1cccc(/C(N)=N/OC(=O)CCc2ccccc2)c1	none
COc1ccc(C2Nc3ccccc3C(=O)N2c2cccc3ccccc23)cc1COc1c(C)cccc1C (configuration not stated)	DT40 TDP1 CPT 3.16µM, TDP1 cell noCPT 2.82µM, KB-3-1 tox 13µM (no result: HT1080NT lethal, HT1080 IDH1KD tx)
NC(=O)c1cccc(-c2ccnc3c2CC(C(=O)Nc2cccc(C(F)(F)F)c2)O3)c1 (configuration not stated)	HT1080NT lethal inconclusive, KB-V1 cytotox 23µM, DT40 TDP1 CPT 18µM, HT1080 IDH1KD tx inconclusive, TDP1 cell noCPT 18µM, KB-3-1 tox inconclusive
CC(Sc1ncc(S(=O)(=O)c2ccc(C(C)C)cc2)c(N)n1)C(=O)Nc1ccccc1 (configuration not stated)	DT40 TDP1 CPT 16µM, TDP1 cell noCPT 26µM, KB-3-1 tox inconclusive (no result: HT1080NT lethal, HT1080 IDH1KD tx)
CCCCNc1c(-c2ccc(OC)c(Sc3ccc(OC)cc3)c2)nc2ccccn12	HT1080NT lethal inconclusive, KB-V1 cytotox inconclusive, DT40 TDP1 CPT 4.11µM, HT1080 IDH1KD tx inconclusive, TDP1 cell noCPT 9.2µM, KB-3-1 tox inconclusive
O=C(Nc1cccc(-n2cccn2)c1)C1CCCN(Cc2ccc(C#CCCO)cc2)C1 (configuration not stated)	KB-V1 cytotox inconclusive, DT40 TDP1 CPT inconclusive, TDP1 cell noCPT 21µM
O=C(CSc1ncccn1)NC(=O)c1ccccc1	none
CC1C(=O)C(C)C(c2cc(Br)ccc2O)NC1c1cc(Br)ccc1O (configuration not stated)	HT1080NT lethal 13µM, KB-V1 cytotox inconclusive, HT1080 IDH1KD tx inconclusive, TDP1 cell noCPT inconclusive, KB-3-1 tox inconclusive
Cc1sc(NC(=O)/C=C/C(=O)O)c(C(N)=O)c1-c1ccc(C(C)(C)C)cc1	HT1080NT lethal inconclusive, DT40 TDP1 CPT 23.1µM, HT1080 IDH1KD tx 20.6µM, TDP1 cell noCPT inconclusive
O=C(Nc1ccc2nc(-c3ccccn3)c(-c3ccccn3)nc2c1)N1CCCC1	DT40 TDP1 CPT inconclusive, TDP1 cell noCPT inconclusive (no result: HT1080NT lethal, HT1080 IDH1KD tx)
CCOC(=O)c1cnc(SC)nc1NCCOC	KB-3-1 tox inconclusive
Cc1c(C(=O)NCc2ccc3c(c2)OCCO3)sc(=O)n1Cc1ccccc1C#N	KB-V1 cytotox inconclusive, DT40 TDP1 CPT inconclusive, TDP1 cell noCPT 16µM
CCCCN(C)CCNC(=O)Cn1ncc2c(=O)oc3ccc(C)cc3c21	none
Fc1ccc(N2CCN(C(c3cccs3)c3nnnn3CCc3ccccc3)CC2)cc1 (configuration not stated)	KB-V1 cytotox inconclusive, DT40 TDP1 CPT inconclusive, TDP1 cell noCPT 23µM
O=C(N[C@@H](Cc1ccccc1)C(=O)N1CCC2(CC1)NCCc1[nH]cnc12)c1cccc(Br)c1	HT1080NT lethal inconclusive, KB-V1 cytotox inconclusive, DT40 TDP1 CPT 10µM, HT1080 IDH1KD tx inconclusive, TDP1 cell noCPT 6.5µM
COc1ccc(C(c2nnnn2CCc2ccccc2)N2CCN(C3CCCC3)CC2)cc1 (configuration not stated)	DT40 TDP1 CPT inconclusive
O=C(NCCc1ccc(C(F)(F)F)cc1)c1ccc(Cl)nc1	none
COc1ccc([C@H]2CC(=O)C=C(c3ccc(Cl)c(C(F)(F)F)c3)C2)cc1OC	DT40 TDP1 CPT inconclusive, TDP1 cell noCPT inconclusive
COCc1c(C(=O)N2CCN(c3ncccn3)CC2)oc2ccccc12	DT40 TDP1 CPT 15µM, TDP1 cell noCPT inconclusive
c1ccc(-c2c(-c3ccccc3)n(Cc3ccco3)c3ncnc(NCCCn4ccnc4)c23)cc1	HT1080NT lethal 18µM, KB-V1 cytotox inconclusive, DT40 TDP1 CPT inconclusive, HT1080 IDH1KD tx 18µM, TDP1 cell noCPT inconclusive, KB-3-1 tox inconclusive
COc1ccc(N2COC3c4cccc5cccc(c45)C32)cc1 (configuration not stated)	DT40 TDP1 CPT 5.8µM, TDP1 cell noCPT 8.2µM
